Assay [1] deals with Luciferin 4-monooxygenase (Photinus pyralis) (UniProt P08659). Put plainly: qHTS assay to identify small molecule inhibitors of firefly luciferase (AID 1224835). Also: nearly all actives have a fitted effect of over 25% in size. Also: potency is read from the fitted curve at half-maximal effect. The gist of the method: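 Inhibition of purified Photinus luciferase is measured by luminescence. Substrate levels (D-luciferin, ATP) sit at their KM values. Each compound is tested in a concentration series.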
Luciferin 4-monooxygenase (Photinus pyralis), sequence (P08659 whole entry, looked up): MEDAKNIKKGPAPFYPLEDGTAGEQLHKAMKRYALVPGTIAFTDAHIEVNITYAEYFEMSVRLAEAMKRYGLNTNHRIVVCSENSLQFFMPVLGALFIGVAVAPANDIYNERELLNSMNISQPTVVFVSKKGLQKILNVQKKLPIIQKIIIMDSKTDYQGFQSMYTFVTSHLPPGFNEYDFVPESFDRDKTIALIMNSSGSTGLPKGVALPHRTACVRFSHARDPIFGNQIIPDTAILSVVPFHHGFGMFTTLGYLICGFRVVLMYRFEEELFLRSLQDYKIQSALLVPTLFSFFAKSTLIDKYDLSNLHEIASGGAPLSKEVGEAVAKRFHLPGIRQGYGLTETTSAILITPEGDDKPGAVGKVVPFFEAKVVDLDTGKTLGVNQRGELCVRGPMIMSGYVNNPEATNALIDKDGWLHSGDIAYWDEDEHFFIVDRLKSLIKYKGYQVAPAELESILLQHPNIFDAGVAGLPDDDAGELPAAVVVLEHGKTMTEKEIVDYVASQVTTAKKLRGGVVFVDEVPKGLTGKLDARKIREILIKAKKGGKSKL
For orientation: In qHTS, concentration-response curves come from the screen itself.

The nature of assay [2]: qHTS assay to identify small molecule agonists of the constitutive androstane receptor (CAR) signaling pathway - cell viability counter screen (AID 1224836). Also: nearly all actives have a fitted effect of over 45% in size. Also: potency is read from the fitted curve at half-maximal effect. Summed up: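 Multiplexed viability check: HepG2-CYP2B6-hCAR cells, 15-point compound dosing, 0.75 uM PK11195 final, 23 h at 37 C, CellTiter-Fluor fluorescence.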
A short description of assay [3]: qHTS assay to identify small molecule antagonists of the constitutive androstane receptor (CAR) signaling pathway - cell viability counter screen (AID 1224837). Also: nearly all actives have a fitted effect of over 45% in size. Also: potency is read from the fitted curve at half-maximal effect. The gist of the method:
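Counter screen run in HepG2-CYP2B6-hCAR cells: 4 hr settle, compound titration (15 concentrations) with 50 nM CITCO, 23 hr at 37 C/5% CO2, CellTiter-Fluor fluorescence.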

A short description of assay [4]: qHTS assay to identify small molecule antagonists of the estrogen related receptor signaling pathway with the pleiotropic PPARgamma coactivator (PGC) from Tox21 10K library - cell viability counter screen (AID 1224840; active = well fitted cell-killing curve with a large enough effect in the repeat runs, not every such curve was filed as active; also: nearly all actives have a fitted effect of over 40% in size; also: potency is read from the fitted curve at half-maximal effect). Summed up: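 Following seeding of 2,000 PGC/ERR cells/well and 6 hours' incubation, test compounds were delivered in DMSO. The plates then sat 17.5 hours at 37 C before a fluorogenic live-cell protease reagent (CellTiter-Fluor) was read after 30 min.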

Assay [5] can be described thus: qHTS assay to identify small molecule antagonists of the estrogen related receptor signaling pathway with the pleiotropic PPARgamma coactivator (PGC) from Tox21 10K library (AID 1224841; call rule not given here; also: actives are mostly falling curves and most rising ones were filed inactive; nearly all actives have a fitted effect of over 50% in size; also: potency is read from the fitted curve at half-maximal effect). Summed up:
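qHTS antagonist format: PGC/ERR cells, 2k/well, compound in DMSO by pin transfer after 6 h attachment, 18 h treatment at 37 C, One-Glo luminescence read at 30 min.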

Assay [6] in a line: qHTS assay to identify small molecule agonists of the estrogen related receptor signaling pathway with the pleiotropic PPARgamma coactivator (PGC) from Tox21 10K library (AID 1224842). Also: nearly all actives have a fitted effect of over 15% in size. Summed up: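 Luminescence from One-Glo (30 min, room temperature) measured after PGC/ERR cells had 18 h at 37 C with pinned compound (23 nL in DMSO). Cells had been seeded at 2,000 per well and pre-incubated 6 h.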

A short description of assay [7]: qHTS assay to identify small molecule agonists of the hypoxia (HIF-1) signaling pathway - cell viability counter screen (AID 1224844; calls by dose curve; also: nearly all actives have a fitted effect of over 50% in size; also: potency is read from the fitted curve at half-maximal effect). Summed up:
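Cells (HRE-bla ME-180, 2,000 per well) sat 5 hrs at 37C, got compound for 17 hrs, were read for CCF4-AM FRET, and were finally lysed with CellTiter-Glo for a 30 min room-temperature luminescence read.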

A short description of assay [8]: qHTS assay to identify small molecule agonists of H2AX (AID 1224845; active = well fitted activation curve with a large enough effect in the signal ratio in the repeat runs, not every such curve was filed as active; the % refers to the signal ratio). Summed up: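 Phospho-H2AX Ser139 measured by HTRF (ex 320 nm; em 665 and 620 nm) after 24 hr antibody incubation. Compounds, 15 concentrations, 0.76% DMSO, were applied to CHO-K1 cells for 3hr at 37C before lysis.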
Assay [9] is described as follows: qHTS assay to identify small molecule agonists of the hypoxia (HIF-1) signaling pathway (AID 1224846; active = well fitted activation curve with a large enough effect in the signal ratio in the repeat runs, not every such curve was filed as active; the % refers to the signal ratio). The gist of the method: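 A low-serum medium (0.5% dialyzed FBS) holding 2,000 HRE-bla ME-180 cells per well is preincubated for 5 hrs, dosed with compounds by pintool, and kept a further 17 hrs at 37C, 5% CO2 before CCF4-AM FRET detection of beta-lactamase.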

A short description of assay [10]: qHTS assay to identify small molecule agonists of H2AX - cell viability counter screen (AID 1224847; calls by dose curve;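 also: wild-type CHO-K1 cells; top concentration of the series differs between compounds; nearly all actives have a fitted effect of over 30% in size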). Summed up: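 After overnight plating of 1000 CHO-K1 cells per well, a 15-concentration compound series was applied for 3 hr at 37C. Luminescence from CellTiter-Glo, read following 30 min at room temperature, reflected cell viability.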
Assay [11] is described as follows: qHTS assay to identify small molecule antagonists of the estrogen related receptor (ERR) signaling pathway from Tox21 library (AID 1224848). Also: nearly all actives have a fitted effect of over 50% in size. Also: potency is read from the fitted curve at half-maximal effect. Summed up: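 Reading was by luminescence 30 min after ONE-Glo addition. Before that, ERR cells at 2,000 per well had rested 6 h at 37 C/5% CO2 and then received pin-tooled compounds in DMSO for 18 h at 37 C.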
Assay [12] is described as follows: qHTS assay to identify small molecule agonists of the estrogen related receptor (ERR) signaling pathway from Tox21 library (AID 1224849; calls by dose curve; also: nearly all actives have a fitted effect of over 15% in size). To be noted: ERR reporter cell line, ONE-Glo luciferase, 18 h. The gist of the method:
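Screening used an NTP-provided ERR luciferase cell line. Compounds in DMSO were added 6 h after seeding and left 18 h at 37 C before a 30 min ONE-Glo step and luminescence reading.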

The nature of assay [13]: qHTS RealTime-Glo MT Cell Viability Assay in HepG2 cells - 24 hour (AID 1224867). Also: nearly all actives have a fitted effect of over 50% in size. Also: potency is read from the fitted curve at half-maximal effect. The gist of the method: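 qHTS, HepG2, 600 cells/well, RealTime-Glo (NanoLuc + prosubstrate) added with cells; 5 h preincubation; DMSO compound addition; 37 C; luminescence at 0/8/16/24/32/40 h.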
Assay [14] in a line: qHTS RealTime-Glo MT Cell Viability Assay in HEK293 cells - 32 hour (AID 1224868). Also: nearly all actives have a fitted effect of over 50% in size. Also: potency is read from the fitted curve at half-maximal effect. Summed up: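 Assay medium contained NanoLuc luciferase plus cell-permeant prosubstrate, added with HEK293 cells at 600 cells/well. After 5 h at 37 C/5% CO2 compounds were added; plates stayed at 37 C for 40 h with serial luminescence reads.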
The nature of assay [15]: A CellTox Green Cytotoxicity Assay to monitor cytotoxicity in HEK293 cells - 0 hour (AID 1224869). Also: nearly all actives have a fitted effect of over 50% in size. Summed up: (§1)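 Fluorescence intensity, read at 0, 8, 16, 24, 32 and 40 h of compound treatment, reflected dye binding to DNA of dead HEK293 cells; compounds (23 nL, DMSO) were added 5 h after plating cells with reagent.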
Assay [16] is described as follows: qHTS RealTime-Glo MT Cell Viability Assay in HepG2 cells - 40 hour (AID 1224870). Also: nearly all actives have a fitted effect of over 50% in size. The gist of the method: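 Real-time viability: cells seeded at 600 per well together with NanoLuc and cell-permeant prosubstrate, compounds added after 5 h incubation. Luminescence tracked at 0, 8, 16, 24, 32 and 40 h of exposure.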
The nature of assay [17]: A CellTox Green Cytotoxicity Assay to monitor cytotoxicity in HEK293 cells - 40 hour (AID 1224871). Also: nearly all actives have a fitted effect of over 45% in size. Also: potency is read from the fitted curve at half-maximal effect. Summed up:
as §1

Assay [18] deals with Nuclear receptor subfamily 1 group I member 3 (Homo sapiens) (UniProt Q14994). The experiment in a line: qHTS assay to identify small molecule agonists of the constitutive androstane receptor (CAR) signaling pathway (AID 1224839).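 Also: HepG2 cells stably carrying human CAR and a CYP2B6 luciferase reporter; nearly all actives have a fitted effect of over 15% in size.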 The gist of the method:
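Using human hepatoma HepG2 cells engineered with hCAR and a CYP2B6-2.2kb reporter, 15-concentration compound series were incubated 24 h alongside PK11195 at 0.75 uM final, with luminescence quantified afterwards.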

Assay [19] deals with Thyrotropin receptor (Homo sapiens) (UniProt P16473). The experiment in a line: qHTS assay to identify small molecule agonists of the thyroid stimulating hormone receptor (TSHR) signaling pathway (AID 1224843; calls by dose curve; also: nearly all actives have a fitted effect of over 45% in size; also: potency is read from the fitted curve at half-maximal effect). The gist of the method:
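HEK293 cells stably bearing the thyrotropin receptor were plated at 800 cells/well and challenged with compound (30 min, RT). Accumulated cAMP was quantified via cAMP-d2 competing for cryptate-tagged antibody.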

The target in assay [20] is Nuclear receptor subfamily 1 group I member 3 (Homo sapiens) (UniProt Q14994). Put plainly: qHTS assay to identify small molecule antagonists of the constitutive androstane receptor (CAR) signaling pathway (AID 1224838).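 Also: HepG2 cells stably expressing hCAR with CYP2B6 luciferase reporter stimulated by CITCO; nearly all actives have a fitted effect of over 40% in size.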 Summed up:
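Cell line: HepG2 double-stable for hCAR and CYP2B6-2.2kb reporter. Agonist: CITCO, 50 nM final. Compounds: 15 concentrations, 24 h, 37 C. Detection: ONE-Glo luminescence.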

[21] abbreviates: at 92.4 µM (top of the series) unless noted.

Each structure is given as a SMILES string. Several values for one entry are separate records, joined by “and”; a condition that tells them apart may be missing. Equal entries are not always repeated. Records with an inconclusive call do not appear. The source holds several records for some structures; these can differ, active in one and inactive in another. Activity calls are given as the source filed them. Unless noted, calls follow the shape of the dose curve; as a rule, active = well fitted curve in the direction sought with a large enough effect in the repeat runs; inconclusive = weak or mixed curves; inactive = no such curve, though single readings can be large; an effect the other way counts as inactive or inconclusive.
% is scaled to controls: 0 for no effect and ±100 for the full control effect.

Nuclear receptor subfamily 1 group I member 3 (Homo sapiens), sequence (Q14994 whole entry, looked up): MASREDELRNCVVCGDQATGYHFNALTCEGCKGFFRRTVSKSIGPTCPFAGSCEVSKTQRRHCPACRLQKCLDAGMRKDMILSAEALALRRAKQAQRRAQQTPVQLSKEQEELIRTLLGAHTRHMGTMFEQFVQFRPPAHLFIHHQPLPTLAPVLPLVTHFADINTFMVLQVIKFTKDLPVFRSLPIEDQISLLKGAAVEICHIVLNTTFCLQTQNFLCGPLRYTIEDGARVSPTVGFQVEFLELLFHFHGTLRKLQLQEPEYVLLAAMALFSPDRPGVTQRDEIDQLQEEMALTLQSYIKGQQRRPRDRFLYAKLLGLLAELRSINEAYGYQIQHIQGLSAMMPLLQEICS
Thyrotropin receptor (Homo sapiens), sequence (P16473 whole entry, looked up): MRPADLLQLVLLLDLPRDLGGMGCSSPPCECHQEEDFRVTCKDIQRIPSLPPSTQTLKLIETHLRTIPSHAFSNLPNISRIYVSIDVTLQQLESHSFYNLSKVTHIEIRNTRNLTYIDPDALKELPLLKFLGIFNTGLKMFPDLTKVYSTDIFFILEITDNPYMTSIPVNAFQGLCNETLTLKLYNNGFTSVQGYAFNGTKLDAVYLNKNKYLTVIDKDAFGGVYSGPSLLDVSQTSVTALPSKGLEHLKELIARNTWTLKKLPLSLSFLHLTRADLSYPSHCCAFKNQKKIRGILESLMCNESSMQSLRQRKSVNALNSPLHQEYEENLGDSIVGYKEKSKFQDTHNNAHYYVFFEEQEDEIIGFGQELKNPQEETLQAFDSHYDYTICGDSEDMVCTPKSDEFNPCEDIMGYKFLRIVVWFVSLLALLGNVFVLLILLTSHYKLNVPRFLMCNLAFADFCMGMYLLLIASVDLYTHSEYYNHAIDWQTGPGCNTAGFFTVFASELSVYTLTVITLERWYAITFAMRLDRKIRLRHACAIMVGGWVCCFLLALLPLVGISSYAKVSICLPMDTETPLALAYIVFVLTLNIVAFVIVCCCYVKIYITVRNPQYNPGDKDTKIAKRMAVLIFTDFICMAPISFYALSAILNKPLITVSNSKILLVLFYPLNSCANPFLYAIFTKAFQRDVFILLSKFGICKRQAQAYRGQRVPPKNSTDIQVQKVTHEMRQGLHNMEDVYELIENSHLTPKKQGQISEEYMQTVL

Turning to `CCN(CC)c1cccc(C)c1`, the Potency entry in assay [1], in [2], in assay [3], in assay [4], in assay [5] and in assay [6] was “inactive” each time. The Potency entry in [7], in assay [8], in assay [10], in assay [11], in assay [13] and in [14] was “inactive” throughout. The Potency entry in assay [15], in assay [16] and in assay [17] was “inactive” in each case. The result in assay [9] was inactive. Also, in [12] (setting [21]), the activity change, positive = activation was 9.53% (inactive).

Consider `CC1=C(/C=C/C(C)=C/C=C/C(C)=C/C(=O)Nc2ccc(O)cc2)C(C)(C)CCC1`, for which the Potency entry in [1], in [18], in assay [6], in [8], in assay [15] and in assay [16] was “inactive” each time. Also, in assay [17], the Potency result is “inactive”. Also, the Potency was 23.7 µM (active) in [2]; 29.8 µM (active) in assay [3]; 28 µM (active) and 13.3 µM (active) in assay [4]; 6.27 µM (active) in assay [5]; 22.2 µM (active) and 11.9 µM (active) in assay [19]; 22.4 µM (active) and 19 µM (active) in assay [7]. Further, the Potency in [11] is 14 µM (active) and 11.9 µM (active); in assay [13] it was “inactive and 26.8 µM (active)”; in [14], 1 µM (active) and 425 nM (active). Moreover, the activity change, positive = activation in assay [12] (at 42.5 µM (top of the series)) was -57.7% (inactive); in [12] (at 92.4 µM (top of the series)), -54.4% (inactive).

On to `CCCCCCCC(=O)OCC`, for which the Potency result in assay [1], in [2], in [3], in assay [4], in [5] and in assay [6] was “inactive” in each case. Moreover, the Potency result in assay [19], in assay [7], in assay [8], in assay [10], in assay [11] and in [13] was “inactive” each time. Further, the Potency result in [14] and in [15] was “inactive” each time. In addition, the outcome in [9] was inactive. In addition, in [12] (setting [21]), the activity change, positive = activation is 0.783% (inactive).

Regarding `COc1cc(C(=O)NS(=O)(=O)c2ccccc2C)ccc1Cc1cn(C)c2ccc(NC(=O)OC3CCCC3)cc12`, in assay [1], the Potency was 27.5 µM (active). Besides, the Potency entry in assay [2], in [3], in assay [20], in assay [4], in [5] and in assay [19] was “inactive” throughout. In addition, the Potency result in assay [8], in [10], in [11], in [13], in assay [14] and in assay [15] was “inactive” in each case. The Potency result in assay [16] and in assay [17] was “inactive” in each case. In assay [12] (setting [21]), the activity change, positive = activation is -10.9% [at 42.5 µM] (inactive).

Turning to `C[C@@H]1CC[C@H]2C(C)(C)[C@H]3C[C@@]12CC[C@@]3(C)O`, the Potency entry in assay [1], in assay [2], in assay [3], in [20], in [4] and in assay [6] was “inactive” throughout. For the same compound, the Potency entry in assay [7], in [8], in assay [11], in assay [13], in assay [14] and in assay [15] was “inactive” in each case. Also, the Potency in assay [5] and in [19] was 54.4 µM (active) each time. Besides, the compound was called inactive in assay [9]. Besides, the activity change, positive = activation in assay [12] (setting [21]) was -6.53% (inactive).

Consider `CCc1c(Br)c(Br)c(Br)c(Br)c1Br`, for which the Potency result in assay [1], in [2], in assay [3], in assay [20], in assay [4] and in assay [6] was “inactive” in each case. In addition, the Potency entry in assay [7], in assay [8], in assay [10], in assay [11], in assay [13] and in assay [14] was “inactive” throughout. The Potency entry in assay [15], in [16] and in [17] was “inactive” each time. Further, the call in assay [9] was inactive. Also, the activity change, positive = activation in assay [12] (setting [21]) is -5.33% (inactive).

On to `C=CC(=O)OCCOCC(CC)(COCCOC(=O)C=C)COCCOC(=O)C=C`, for which the Potency entry in assay [1], in [18], in assay [6], in assay [19] and in assay [15] was “inactive” each time. In addition, the Potency in assay [2] is 71.4 µM (active); in [3], 31.9 µM (active); in [5], 40.2 µM (active); in assay [11], 25.3 µM (active); in assay [13], 25.6 µM (active); in [14] it was 16.1 µM (active). In assay [17], the Potency is 14.4 µM (active). Moreover, the activity change, positive = activation in [12] (setting [21]) was -76.5% (inactive).

The values are drawn from PubChem BioAssay (Tox21).
